Laboratory results reported in PubChem BioAssay.
For some of these results: Results with a measured potency or affinity are listed apart. Active and inactive are the calls of the source.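 Rule for the calls, unless noted: active = signal rise over 3 SD above mean of control wells given weak agonist, in both repeats and first screen; inactive = the rest.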

Assays:
[1] = system: TRPC4 beta (transient receptor potential cation channel C4), mouse; experiment: activators of mouse TRPC4 channel, confirmation, cell-based, Fluo4 calcium, HEK293 TRPC4beta/mu-opioid, duplicates, 10 µM (AID 2426;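 active = fluorescence ratio normalized to control raised more than 50% in primary screen plus both repeat runs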); details: Fluo4 calcium fluorescence, at 10 µM; active compounds read high
[2] = system: transient receptor potential cation channel C4 beta (TRPC4), mouse; experiment: activators of mouse TRPC4 channel, confirmation, cell-based, second round, Fluo4, HEK293 TRPC4beta/mu-opioid, 1 µM (AID 2461;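 active = primary screen active and over 50% activation in each of two duplicate runs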); details: Fluo4 calcium fluorescence, at 1 µM; active compounds read high
[3] = system: TRPC4 (transient receptor potential cation channel C4 beta), mouse; experiment: positive allosteric modulators of mouse TRPC4, confirmation, cell-based, second round, Fluo-4, HEK293 TRPC4beta/mu-opioid, 1 µM (AID 2554;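 active = primary screen hit whose fluorescence ratio, in both repeats, exceeds the weak agonist control mean by 3 SD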); details: DAMGO EC20, Fluo-4 calcium flux, at 1 µM; active compounds read high
[4] = system: TRPC4 beta (transient receptor potential cation channel C4), mouse; experiment: positive allosteric modulators of mouse TRPC4, confirmation, cell-based, Fluo-4, HEK293 TRPC4beta/mu-opioid (AID 2555;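 active = primary screen hit whose calcium fluorescence ratio, in both repeats, exceeds the weak agonist control mean by 3 SD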); details: DAMGO EC20, Fluo-4 calcium flux, at 10 µM; active compounds read high
[5] = target: Short transient receptor potential channel 4 (Mus musculus) (UniProt Q9QUQ5); experiment: inhibitors of mouse TRPC4 channel, confirmation, cell-based, Fluo4, HEK293 TRPC4beta/mu-opioid (AID 2636;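 active = calcium signal cut by more than 3 SD below the full-agonist control yet still positive, in both repeats and the earlier primary screen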); details: DAMGO, Fluo4 calcium flux, at 10 µM; active compounds read high
Sequence of Short transient receptor potential channel 4 (Mus musculus) (Q9QUQ5 whole entry, looked up): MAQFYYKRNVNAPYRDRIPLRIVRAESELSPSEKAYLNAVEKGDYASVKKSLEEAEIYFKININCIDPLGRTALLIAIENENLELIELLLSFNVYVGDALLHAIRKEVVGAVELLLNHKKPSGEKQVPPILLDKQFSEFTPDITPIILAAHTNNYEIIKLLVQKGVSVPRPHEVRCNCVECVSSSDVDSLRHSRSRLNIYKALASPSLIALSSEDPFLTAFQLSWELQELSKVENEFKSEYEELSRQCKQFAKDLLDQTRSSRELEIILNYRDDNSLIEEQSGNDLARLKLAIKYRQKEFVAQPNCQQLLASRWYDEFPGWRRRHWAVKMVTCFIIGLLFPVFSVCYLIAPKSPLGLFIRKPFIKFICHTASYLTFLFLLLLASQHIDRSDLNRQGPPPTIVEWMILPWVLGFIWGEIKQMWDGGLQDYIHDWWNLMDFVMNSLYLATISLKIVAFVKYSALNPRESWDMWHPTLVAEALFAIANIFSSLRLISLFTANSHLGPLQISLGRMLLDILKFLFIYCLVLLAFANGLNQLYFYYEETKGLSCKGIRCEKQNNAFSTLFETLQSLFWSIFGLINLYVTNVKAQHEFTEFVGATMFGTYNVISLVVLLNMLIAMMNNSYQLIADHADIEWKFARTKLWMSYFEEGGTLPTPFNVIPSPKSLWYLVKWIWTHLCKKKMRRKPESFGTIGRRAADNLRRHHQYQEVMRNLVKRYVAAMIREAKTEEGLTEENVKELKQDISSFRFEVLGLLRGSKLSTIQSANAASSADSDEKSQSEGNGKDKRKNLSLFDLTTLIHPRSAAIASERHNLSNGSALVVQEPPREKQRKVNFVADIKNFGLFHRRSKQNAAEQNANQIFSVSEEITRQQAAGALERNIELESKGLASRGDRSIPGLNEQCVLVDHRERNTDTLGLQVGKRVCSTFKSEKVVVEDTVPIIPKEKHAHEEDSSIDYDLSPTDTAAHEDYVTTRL

[6] = target: Short transient receptor potential channel 4 (Mus musculus) (UniProt Q9QUQ5); experiment: inhibitors of mouse TRPC4 channel, confirmation, cell-based, second round, Fluo4, HEK293 TRPC4beta/mu-opioid, 1 µM (AID 2637;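 active = calcium signal ratio cut to more than 3 SD under the fully stimulated control mean yet still positive, in both repeats and the primary screen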;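 for inhibition: percent of integrated ratio relative to wells lacking test compound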); details: Fluo4 calcium flux, DAMGO, at 1 µM; active compounds read high
[7] = target: Short transient receptor potential channel 4 (Mus musculus) (UniProt Q9QUQ5); experiment: mouse TRPC4 channel activators, dose response, cell-based, HEK293 TRPC4/mu-opioid, Fluo-4 calcium (AID 434937;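 active = primary screen activator hit with a dose response curve and TRPC4 channel activation at any tested dose; inactive = no activation, no dose response, or not a primary hit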)
[8] = target: Short transient receptor potential channel 4 (Mus musculus) (UniProt Q9QUQ5); experiment: TRPC4 positive allosteric modulators, dose response, cell-based, HEK293 TRPC4/mu-opioid, Fluo-4 calcium, EC20 DAMGO (AID 434941;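 active = earlier screen potentiator hit that boosts the TRPC4 ion channel at some dose, with a dose response; inactive = no potentiation, no dose response, or not a prior hit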;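 note: calcium entry triggered by an EC20 dose of DAMGO at the co-expressed mu-opioid receptor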)
[9] = target: Short transient receptor potential channel 6 (Mus musculus) (UniProt Q61143); experiment: inhibition of mouse TRPC6 channel, confirmation, selectivity assay for TRPC4 inhibitor project, cell-based, HEK293, membrane potential dye, duplicate (AID 434948;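 active = active in primary screen and both duplicates, each dropping signal beyond three positive-control SD with fluorescence still positive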); details: HEK293 TRPC6, membrane potential dye fluorescence, at 10 µM, stimulated with maximal-effect acetylcholine; active compounds read high
Sequence of Short transient receptor potential channel 6 (Mus musculus) (Q61143 whole entry, looked up): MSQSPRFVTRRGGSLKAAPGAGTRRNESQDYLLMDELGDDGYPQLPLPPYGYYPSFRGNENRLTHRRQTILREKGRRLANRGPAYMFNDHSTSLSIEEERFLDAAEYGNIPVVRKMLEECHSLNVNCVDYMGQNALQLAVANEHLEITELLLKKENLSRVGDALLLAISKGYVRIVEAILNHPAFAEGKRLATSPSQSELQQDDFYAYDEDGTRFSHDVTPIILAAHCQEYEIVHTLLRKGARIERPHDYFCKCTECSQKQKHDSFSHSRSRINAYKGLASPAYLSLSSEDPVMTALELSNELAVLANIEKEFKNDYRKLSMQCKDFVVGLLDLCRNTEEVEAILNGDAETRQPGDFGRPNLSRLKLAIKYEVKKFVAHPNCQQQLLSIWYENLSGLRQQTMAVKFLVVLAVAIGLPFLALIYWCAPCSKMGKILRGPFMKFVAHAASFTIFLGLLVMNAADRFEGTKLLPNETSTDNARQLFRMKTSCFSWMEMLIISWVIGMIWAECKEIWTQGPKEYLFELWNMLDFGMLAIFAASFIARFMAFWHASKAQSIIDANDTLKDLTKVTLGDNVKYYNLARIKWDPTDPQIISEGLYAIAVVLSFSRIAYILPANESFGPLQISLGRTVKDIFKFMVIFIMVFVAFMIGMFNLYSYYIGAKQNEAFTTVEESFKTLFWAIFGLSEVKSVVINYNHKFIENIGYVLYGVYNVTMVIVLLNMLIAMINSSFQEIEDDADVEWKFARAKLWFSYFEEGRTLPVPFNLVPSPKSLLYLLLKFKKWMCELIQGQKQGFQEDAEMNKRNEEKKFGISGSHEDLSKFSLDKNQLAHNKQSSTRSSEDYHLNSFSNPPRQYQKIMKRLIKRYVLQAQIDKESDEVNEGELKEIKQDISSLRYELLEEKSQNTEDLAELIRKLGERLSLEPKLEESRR

[10] = target: Short transient receptor potential channel 6 (Mus musculus) (UniProt Q61143); experiment: activation of mouse TRPC6 channel, confirmation, selectivity assay for TRPC4 activator project, cell-based, HEK293, membrane potential dye, duplicate (AID 434950;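 active = membrane potential signal rise above negative control mean plus 3 SD in both duplicates, also active in the earlier TRPC4 screen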); details: HEK293 TRPC6, membrane potential fluorescence, at 10 µM; active compounds read high
[11] = target: Short transient receptor potential channel 6 (Mus musculus) (UniProt Q61143); experiment: TRPC6 potentiation by TRPC4 potentiator hits, confirmation, selectivity assay for TRPC4 potentiator project, HEK293 cells, membrane potential dye, duplicate (AID 434952;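 active = compound raising the membrane signal above positive-control mean plus 3 SD in both repeats, and a primary screen hit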); details: HEK293 TRPC6, membrane potential dye fluorescence, at 10 µM, maximal acetylcholine added after compound; active compounds read high
[12] = target: Short transient receptor potential channel 4 (Mus musculus) (UniProt Q9QUQ5); experiment: calcium flux activators in TRPC4/5HT1a cells, counter-screen for TRPC4 activator project, cell-based, second counter screen, HEK293 TRPC4/5HT1a, Fluo-4 (AID 434977;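 active = calcium signal rise above buffer-control mean plus 5 SD in both duplicates, and also a hit in the primary screen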); details: Fluo-4 calcium flux, at 10 µM; active compounds read high
[13] = calcium flux inhibitors in TRPC4/5HT1a cells, confirmation, counter-screen for TRPC4 inhibitor project, cell-based, second counter screen, HEK293 TRPC4/5HT1a, Fluo-4 (AID 434978;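 active = primary screen active whose calcium signal fell more than 3 SD beyond the full-serotonin control mean in both duplicate plates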;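 for outcome: serotonin given first at submaximal then at maximal dose after compound preincubation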); details: Fluo-4 calcium flux, at 10 µM, serotonin added to trigger calcium flux; active compounds read high
[14] = system: TRPC4 (mouse), co-expressed with 5HT1a in HEK293; experiment: calcium flux potentiators in TRPC4/5HT1a cells, confirmation, counter-screen for TRPC4 potentiator project, cell-based, second counter screen, HEK293 TRPC4/5HT1a, Fluo-4 (AID 434979); details: Fluo-4 calcium flux, at 10 µM, serotonin added at its EC20 dose; active compounds read high
[15] = calcium flux activation in mu-opioid HEK293 cells, confirmation, counter-screen for TRPC4 activator project, cell-based, HEK293 mu-opioid receptor line (AID 449723;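 active = hit in primary screen, with calcium signal over 5 SD above buffer well mean in both duplicates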;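 note: counter screen cells carry the mu-opioid receptor alone and lack TRPC4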); details: Fluo-4 calcium fluorescence, at 10 µM; active compounds read high
[16] = calcium flux enhancement in mu-opioid HEK293 cells, confirmation, counter-screen for TRPC4 allosteric potentiator project, cell-based, HEK293 mu-opioid receptor line (AID 449724;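 active = calcium signal rise more than 3 SD above the low-dose agonist control mean, in both duplicate plates and the primary screen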); details: Fluo-4 calcium flux, at 10 µM, compound added before EC20 DAMGO stimulus; active compounds read high

SMILES: O=C(Nc1ccccc1Oc1cccnc1)C1CCCN(Cc2cccc(Cl)c2)C1 (stereo unspecified)
- outcome [1]: inactive
- outcome [2]: inactive
- outcome [3]: inactive
- outcome [4]: inactive
- inhibition [5]: 89% (active)
- outcome [6]: inactive
- outcome [7]: inactive
- outcome [8]: inactive
- outcome [9]: inactive
- outcome [10]: inactive
- outcome [11]: inactive
- outcome [12]: inactive
- inhibition [13]: 33.5% (active)
- outcome [14]: inactive
- outcome [15]: inactive
- outcome [16]: inactive

SMILES: Fc1ccccc1Sc1ccccc1CNC1=NCCN1
- outcome [1]: inactive
- outcome [2]: inactive
- outcome [3]: inactive
- outcome [4]: inactive
- inhibition [5]: 93% (active)
- inhibition [6]: 68% (active)
- outcome [7]: inactive
- outcome [8]: inactive
- outcome [9]: inactive
- outcome [10]: inactive
- outcome [11]: inactive
- outcome [12]: inactive
- inhibition [13]: 16.1% (active)
- outcome [14]: inactive
- outcome [15]: inactive
- outcome [16]: inactive

SMILES: O=c1c2ccccc2nc(SCc2ccccc2)n1CC1CCCO1 (stereo unspecified)
- outcome [1]: inactive
- outcome [2]: inactive
- outcome [3]: inactive
- outcome [4]: inactive
- inhibition [5]: 54% (active)
- outcome [6]: inactive
- outcome [7]: inactive
- outcome [8]: inactive
- outcome [9]: inactive
- outcome [10]: inactive
- outcome [11]: inactive
- outcome [12]: inactive
- inhibition [13]: 18.9% (active)
- outcome [14]: inactive
- outcome [15]: inactive
- outcome [16]: inactive

SMILES: Cc1nc(Cl)c(Cl)n1CCOc1ccccc1
- outcome [1]: inactive
- outcome [2]: inactive
- outcome [3]: inactive
- outcome [4]: inactive
- inhibition [5]: 94% (active)
- inhibition [6]: 46% (active)
- outcome [7]: inactive
- outcome [8]: inactive
- outcome [9]: inactive
- outcome [10]: inactive
- outcome [11]: inactive
- outcome [12]: inactive
- inhibition [13]: 18.9% (active)
- outcome [14]: inactive
- outcome [15]: inactive
- outcome [16]: inactive

SMILES: CC(C)Cc1nc(N2CCOCC2)c(C#N)c2c1CCC2
- outcome [1]: inactive
- outcome [2]: inactive
- outcome [3]: inactive
- outcome [4]: inactive
- inhibition [5]: 76% (active)
- inhibition [6]: 50% (active)
- outcome [7]: inactive
- outcome [8]: inactive
- outcome [9]: inactive
- outcome [10]: inactive
- outcome [11]: inactive
- outcome [12]: inactive
- inhibition [13]: 35.1% (active)
- outcome [14]: inactive
- outcome [15]: inactive
- outcome [16]: inactive

SMILES: Cc1ccc(C)c2[nH]c(=O)c(CN(Cc3nnnn3C3CCCCC3)CC3CCCO3)cc12 (stereo unspecified)
- outcome [1]: inactive
- outcome [2]: inactive
- outcome [3]: inactive
- outcome [4]: inactive
- inhibition [5]: 78% (active)
- outcome [6]: inactive
- outcome [7]: inactive
- outcome [8]: inactive
- outcome [9]: inactive
- outcome [10]: inactive
- outcome [11]: inactive
- outcome [12]: inactive
- inhibition [13]: 33% (active)
- outcome [14]: inactive
- outcome [15]: inactive
- outcome [16]: inactive

SMILES: C#Cc1ccc(CN2CCCC(C(=O)Nc3ccccc3Oc3cccnc3)C2)cc1 (stereo unspecified)
- outcome [1]: inactive
- outcome [2]: inactive
- outcome [3]: inactive
- outcome [4]: inactive
- inhibition [5]: 92% (active)
- inhibition [6]: 39% (active)
- outcome [7]: inactive
- outcome [8]: inactive
- outcome [9]: inactive
- outcome [10]: inactive
- outcome [11]: inactive
- outcome [12]: inactive
- inhibition [13]: 21.7% (active)
- outcome [14]: inactive
- outcome [15]: inactive
- outcome [16]: inactive

SMILES: COc1cccc(N2CC(O)=C(c3nc4ccccc4c(=O)[nH]3)C2=N)c1
- outcome [1]: inactive
- outcome [2]: inactive
- outcome [3]: inactive
- outcome [4]: inactive
- inhibition [5]: 74% (active)
- inhibition [6]: 47% (active)
- outcome [7]: inactive
- outcome [8]: inactive
- outcome [9]: inactive
- outcome [10]: inactive
- outcome [11]: inactive
- outcome [12]: inactive
- inhibition [13]: 37.5% (active)
- outcome [14]: inactive
- outcome [15]: inactive
- outcome [16]: inactive

SMILES: Cc1cc(Br)c(NC(=O)CN(C)CCOc2ccccc2)c(Br)c1
- outcome [1]: inactive
- outcome [2]: inactive
- outcome [3]: inactive
- outcome [4]: inactive
- inhibition [5]: 81% (active)
- outcome [6]: inactive
- outcome [7]: inactive
- outcome [8]: inactive
- outcome [9]: inactive
- outcome [10]: inactive
- outcome [11]: inactive
- outcome [12]: inactive
- inhibition [13]: 45.2% (active)
- outcome [14]: inactive
- outcome [15]: inactive
- outcome [16]: inactive

SMILES: N#Cc1c(NC(=O)C2CC(Cl)=CCC2C(=O)O)sc2c1CCCCC2 (stereo unspecified)
- outcome [1]: inactive
- outcome [2]: inactive
- outcome [3]: inactive
- outcome [4]: inactive
- inhibition [5]: 51% (active)
- outcome [6]: inactive
- outcome [7]: inactive
- outcome [8]: inactive
- outcome [9]: inactive
- outcome [10]: inactive
- outcome [11]: inactive
- outcome [12]: inactive
- inhibition [13]: 18.6% (active)
- outcome [14]: inactive
- outcome [15]: inactive
- outcome [16]: inactive

SMILES: c1ccc(CNc2c3ccccc3nc3ccccc23)cc1
- outcome [1]: inactive
- outcome [2]: inactive
- outcome [3]: inactive
- outcome [4]: inactive
- inhibition [5]: 95% (active)
- inhibition [6]: 60% (active)
- outcome [7]: inactive
- outcome [8]: inactive
- inhibition [9]: 38% (active)
- outcome [10]: inactive
- outcome [11]: inactive
- outcome [12]: inactive
- inhibition [13]: 23.7% (active)
- outcome [14]: inactive
- outcome [15]: inactive
- outcome [16]: inactive

SMILES: CCOC(=O)C1(CCOc2ccccc2)CCN(Cc2cccn2-c2ncccn2)CC1
- outcome [1]: inactive
- outcome [2]: inactive
- outcome [3]: inactive
- outcome [4]: inactive
- inhibition [5]: 86% (active)
- inhibition [6]: 43% (active)
- outcome [7]: inactive
- outcome [8]: inactive
- inhibition [9]: 52.5% (active)
- outcome [10]: inactive
- outcome [11]: inactive
- outcome [12]: inactive
- outcome [13]: inactive
- outcome [14]: inactive
- outcome [15]: inactive
- outcome [16]: inactive

SMILES: Cc1ccc(-c2csc(NC(=O)C3CC=CCC3C(=O)O)c2C(=O)OC(C)C)cc1 (stereo unspecified)
- outcome [1]: inactive
- outcome [2]: inactive
- outcome [3]: inactive
- outcome [4]: inactive
- outcome [5]: inactive
- outcome [6]: inactive
- outcome [7]: inactive
- outcome [8]: inactive
- outcome [9]: inactive
- outcome [10]: inactive
- outcome [11]: inactive
- outcome [12]: inactive
- inhibition [13]: 20.1% (active)
- outcome [14]: inactive
- outcome [15]: inactive
- outcome [16]: inactive

SMILES: NC(=NC1CCCCC1)c1ccc(Cl)cc1
- outcome [1]: inactive
- outcome [2]: inactive
- outcome [3]: inactive
- outcome [4]: inactive
- inhibition [5]: 97% (active)
- inhibition [6]: 66% (active)
- outcome [7]: inactive
- outcome [8]: inactive
- outcome [9]: inactive
- outcome [10]: inactive
- outcome [11]: inactive
- outcome [12]: inactive
- inhibition [13]: 22.8% (active)
- outcome [14]: inactive
- outcome [15]: inactive
- outcome [16]: inactive

SMILES: CCN(CC)c1ncnc2scc(C3COc4ccccc4O3)c12 (stereo unspecified)
- outcome [1]: inactive
- outcome [2]: inactive
- outcome [3]: inactive
- outcome [4]: inactive
- inhibition [5]: 86% (active)
- outcome [6]: inactive
- outcome [7]: inactive
- outcome [8]: inactive
- outcome [9]: inactive
- outcome [10]: inactive
- outcome [11]: inactive
- outcome [12]: inactive
- inhibition [13]: 33% (active)
- outcome [14]: inactive
- outcome [15]: inactive
- outcome [16]: inactive

SMILES: Cc1cc(OCC(=O)Nc2ccc(N3CCN(C)CC3)cc2)ccc1Cl
- outcome [1]: inactive
- outcome [2]: inactive
- outcome [3]: inactive
- outcome [4]: inactive
- inhibition [5]: 79% (active)
- outcome [6]: inactive
- outcome [7]: inactive
- outcome [8]: inactive
- outcome [9]: inactive
- outcome [10]: inactive
- outcome [11]: inactive
- outcome [12]: inactive
- outcome [13]: inactive
- outcome [14]: inactive
- outcome [15]: inactive
- outcome [16]: inactive
